From PubChem BioAssay (NCI)
About 83,000 compounds went through this panel and 20% of them were active in at least one assay; those are over-represented in the sample as a whole.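 A percent growth of 40 corresponds to 60% growth inhibition; 0 means no net growth; -100 means all cells died. Active threshold: below 10.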 The source made the active and inactive calls.

Assays:
Experiment in all cases: NCI-60 one-dose screen, 48 h (100 = growth as untreated, 0 = no growth, -100 = all killed)
SR leukemia = details: 10 µM unless noted
RPMI-8226 leukemia = details: 10 µM unless noted
OVCAR-8 ovarian = details: 10 µM unless noted
OVCAR-5 ovarian = details: 10 µM unless noted
OVCAR-4 ovarian = details: 10 µM unless noted
SK-OV-3 ovarian = details: 10 µM unless noted
IGROV1 ovarian = details: 10 µM unless noted
OVCAR-3 ovarian = details: 10 µM unless noted
NCI/ADR-RES ovarian = details: 10 µM unless noted
T-47D breast = details: 10 µM unless noted
BT-549 breast = details: 10 µM unless noted
MDA-MB-435 melanoma = details: 10 µM unless noted
SW-620 colon = details: 10 µM unless noted
MCF7 breast = details: 10 µM unless noted
HCT-116 colon = details: 10 µM unless noted
HCC-2998 colon = details: 10 µM
KM12 colon = details: 10 µM unless noted

Measured: growth

CN1CCC(COc2cnc(-c3cccc(Cn4nc(-c5cccc(C#N)c5)ccc4=O)c3)nc2)CC1
active: SR leukemia -9.84% | T-47D breast -49.1%
inactive: RPMI-8226 leukemia 50.8% | OVCAR-8 ovarian 59.9% | OVCAR-5 ovarian 78.9% | OVCAR-4 ovarian 75.4% | SK-OV-3 ovarian 70.3% | IGROV1 ovarian 73.3% | OVCAR-3 ovarian 81.7% | NCI/ADR-RES ovarian 82.2% | BT-549 breast 63.4% | MDA-MB-435 melanoma 53.8% | SW-620 colon 45.6% | MCF7 breast 60.3% | HCT-116 colon 22.5% | HCC-2998 colon 80.7% | KM12 colon 33.7%

Cc1cn(-c2cc(NC(=O)c3ccc(C)c(Nc4nccc(-c5cnccn5)n4)c3)cc(C(F)(F)F)c2)cn1
inactive: SR leukemia 21.5% | RPMI-8226 leukemia 54% | OVCAR-8 ovarian 47.1% | OVCAR-5 ovarian 79% | OVCAR-4 ovarian 99.7% | SK-OV-3 ovarian 59.4% | IGROV1 ovarian 85.1% | OVCAR-3 ovarian 103% | NCI/ADR-RES ovarian 63.8% | T-47D breast 66.7% | BT-549 breast 98.8% | MDA-MB-435 melanoma 23.2% | SW-620 colon 75.5% | MCF7 breast 69% | HCT-116 colon 42.6% | KM12 colon 46.4%

Cc1cc(C(=O)NOCCO)c(Nc2ccc(I)cc2F)n(C)c1=O
inactive: SR leukemia 71.3% | RPMI-8226 leukemia 78.8% | OVCAR-8 ovarian 67.9% | OVCAR-5 ovarian 20.3% | OVCAR-4 ovarian 71.3% | SK-OV-3 ovarian 57.3% | IGROV1 ovarian 28% | OVCAR-3 ovarian 106% | NCI/ADR-RES ovarian 76.2% | T-47D breast 103% | BT-549 breast 85.7% | MDA-MB-435 melanoma 35.4% | SW-620 colon 24.8% | MCF7 breast 94.7% | HCT-116 colon 15.2% | KM12 colon 28.4%

C=CC(=O)Nc1cc2c(Nc3ccc(F)c(Cl)c3)ncnc2cc1OCCCN1CCOCC1
inactive: OVCAR-5 ovarian 35.6% | OVCAR-3 ovarian 14.7% | NCI/ADR-RES ovarian 13.8% | MDA-MB-435 melanoma 23.6% | MCF7 breast 13.7% | KM12 colon 19.1%
active: SR leukemia -8.22% | RPMI-8226 leukemia -9.72% | OVCAR-8 ovarian -17.6% | OVCAR-4 ovarian 8.1% | SK-OV-3 ovarian -16.3% | IGROV1 ovarian -67.5% | T-47D breast -0.739% | BT-549 breast -10.8% | SW-620 colon -53.5% | HCT-116 colon -70.8%

Cc1ccc(Nc2nccc(N(C)c3ccc4c(C)n(C)nc4c3)n2)cc1S(N)(=O)=O
active: OVCAR-5 ovarian 9.38% | SK-OV-3 ovarian -1.9% | IGROV1 ovarian 3.2% | T-47D breast 4.07% | HCT-116 colon 3.7%
inactive: SR leukemia 18% | RPMI-8226 leukemia 20.8% | OVCAR-8 ovarian 20.4% | OVCAR-4 ovarian 31.3% | OVCAR-3 ovarian 39.9% | NCI/ADR-RES ovarian 48.5% | BT-549 breast 25.8% | MDA-MB-435 melanoma 19.3% | SW-620 colon 19.3% | MCF7 breast 32.3% | KM12 colon 15%

CN1CCN(CCOc2cc(OC3CCOCC3)c3c(Nc4c(Cl)ccc5c4OCO5)ncnc3c2)CC1
inactive: SR leukemia 38.7% | RPMI-8226 leukemia 95.1% | OVCAR-8 ovarian 55.6% | OVCAR-5 ovarian 29.1% | OVCAR-4 ovarian 95.8% | OVCAR-3 ovarian 59.3% | NCI/ADR-RES ovarian 60.7% | BT-549 breast 89.2% | MDA-MB-435 melanoma 98.3% | SW-620 colon 110% | MCF7 breast 62.8% | HCT-116 colon 35.3% | KM12 colon 17.1%
active: SK-OV-3 ovarian -14.6% | IGROV1 ovarian -15.6% | T-47D breast -14.3%

N#Cc1c(NC(=O)c2cccs2)[n+]([O-])c2ccc(F)cc2[n+]1[O-]
inactive: SR leukemia 77% | RPMI-8226 leukemia 93.2% | OVCAR-8 ovarian 95.6% | OVCAR-5 ovarian 108% | OVCAR-4 ovarian 85.7% | SK-OV-3 ovarian 82.6% | IGROV1 ovarian 68.9% | OVCAR-3 ovarian 98.3% | NCI/ADR-RES ovarian 111% | T-47D breast 76.9% | BT-549 breast 99.6% | MDA-MB-435 melanoma 105% | SW-620 colon 74% | MCF7 breast 86.5% | HCT-116 colon 104% | KM12 colon 92.2%

COc1ccc2c(OCc3nnc4ccc(-c5ccccc5)nn34)ccnc2c1
inactive: SR leukemia 80.9% [2.5 µM] | RPMI-8226 leukemia 104% [2.5 µM] | OVCAR-8 ovarian 102% [2.5 µM] | OVCAR-5 ovarian 87.3% [2.5 µM] | OVCAR-4 ovarian 100% [2.5 µM] | SK-OV-3 ovarian 73.3% [2.5 µM] | IGROV1 ovarian 106% [2.5 µM] | OVCAR-3 ovarian 110% [2.5 µM] | NCI/ADR-RES ovarian 76.3% [2.5 µM] | T-47D breast 71.1% [2.5 µM] | BT-549 breast 102% [2.5 µM] | MDA-MB-435 melanoma 103% [2.5 µM] | SW-620 colon 109% [2.5 µM] | MCF7 breast 93.4% [2.5 µM] | HCT-116 colon 98.4% [2.5 µM] | KM12 colon 94.3% [2.5 µM]

Nc1cc(C(F)(F)F)c(-c2cc(N3CCOCC3)nc(N3CCOCC3)n2)cn1
active: SR leukemia -6.66% | RPMI-8226 leukemia -6.64% | OVCAR-8 ovarian -24.2% | OVCAR-5 ovarian -17.3% | OVCAR-4 ovarian -11.9% | SK-OV-3 ovarian -54.8% | IGROV1 ovarian -44.6% | OVCAR-3 ovarian -9.69% | NCI/ADR-RES ovarian -20.2% | T-47D breast -42.9% | BT-549 breast -2.66% | MDA-MB-435 melanoma -62.3% | SW-620 colon 0.981% | MCF7 breast -7.62% | HCT-116 colon -25.4% | KM12 colon -1.19%
